For test [1], the system named is Wnt5a (protein binding on small-molecule microarray). Description: Wnt5a binders on small-molecule microarray, primary screen, biophysical, 635/667 nm fluorescence (AID 1142).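 Further: fluorescence read at 667 nm with signal to noise per printed feature.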 Conditions: 635 nm fluorescence, higher = more signal.
Test [2] can be described thus: cell viability in Huh7 cells, primary screen, cytotoxicity control for HCV replication inhibitor project, CellTiter-Glo luminescence, basal, 48 h (AID 1143).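 Further: Huh7 hepatoma cells carrying a hepatitis C replication reporter with no stimulus; test concentration not given here.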 Conditions: Huh7 HCV replicon, higher = more signal, called active from +8 up or from −8 down. Background: Cellular ATP, detected with luciferase, serves as a proxy for viable cell number.
Test [3] is described as follows: P. aeruginosa biofilm formation inhibitors, primary screen, PAO1 strain, BacTiter-Glo luminescence, LB-PBS (AID 1144). Particulars: 12 h, higher = more signal.
Test [4] can be described thus: CREB reporter modulators without forskolin, primary screen, cell-based, PC12, CRE-LacZ reporter, unstimulated (AID 1145). Particulars: no forskolin, luminescence, 4.5 h, higher = more signal, called active from +8 up or from −8 down.
Test [5] in a line: CREB reporter modulators under forskolin, primary screen, cell-based, PC12, CRE-LacZ reporter, forskolin-stimulated (AID 1146).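 Further: PC12 cells with 6xCRE LacZ reporter stimulated by forskolin 10 µM; beta-galactosidase reporter signal reflecting CREB driven transcription.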 Particulars: luminescence, 4.5 h, higher = more signal, called active from +8 up or from −8 down.
The target in test [6] is Streptavidin (Streptomyces avidinii) (UniProt P22629). Put plainly: streptavidin binders on small-molecule microarray, primary screen, artefact control for SMM compound annotation, biophysical, 635/667 nm fluorescence (AID 1147).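 Further: signal reflects streptavidin binding to arrayed compounds as a control protein.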 Particulars: streptavidin binding, higher = more signal.
The nature of test [7]: small-molecule binders of probe aInhba, primary screen, biochemical, small-molecule microarray, 635/667 nm fluorescence (AID 1148).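 Further: score merges 667nm spot fluorescence with signal-to-noise for antibody binding to printed compounds.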 Particulars: higher = more signal.
The target in test [8] is Torsin-1A (Homo sapiens) (UniProt O14656). Put plainly: torsin A binders from cell lysate, primary screen, small-molecule microarray, wild-type, 635/667 nm (AID 1149). Conditions: COS7 hTOR1A-WT lysate, 635 nm fluorescence, higher = more signal.
For test [9] the target is unchanged. Put plainly: small-molecule binders of mutant TOR1A in lysate, primary screen, cell lysate, small-molecule microarray, COS7 lysate, 635/667 nm fluorescence (AID 1150).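 Further: score pools 667 nm emission and signal to noise measuring lysate protein binding.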 Conditions: COS7 hTOR1A mutant lysate, 635 nm fluorescence, higher = more signal.
In test [10] the test system is Sonic hedgehog protein (Shh). Put plainly: small-molecule binders of Shh protein, primary screen, biochemical, small-molecule microarray, 635/667 nm fluorescence (AID 1151).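 Further: Shh protein binding to compounds spotted on small-molecule microarray slides; score combines spot fluorescence intensity with signal-to-noise across triplicate slides.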 Conditions: small-molecule microarray binding, 635 nm fluorescence; higher = more signal.
Test [11] is described as follows: E. coli DRC41 culture turbidity changes, primary screen, E. coli filamentation inducer project, strain DRC41, OD650, 48 h (AID 1152).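 Further: E. coli MC1000 strain DRC41 lacking acrAB efflux pump and sulA.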 Conditions: E. coli DRC41 (acrAB sulA), higher = more signal, called active from +8 up or from −8 down.
Test [12] can be described thus: small-molecule binders of probe aLefty1, primary screen, biochemical, small-molecule microarray, 635/667 nm fluorescence (AID 1153).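 Further: score merges spot fluorescence with signal-to-noise ratio from the scanned slide images.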 Conditions: higher = more signal.
A short description of test [13]: PSAC antagonists in infected red cells, primary screen, cell-based, P. falciparum Indochina, OD700, 1 h (AID 1154). Particulars: P. falciparum Indochina infected RBC osmotic lysis, higher = more signal, called active from +8 up or from −8 down.
Test [14] is described as follows: PSAC antagonists in infected red cells, primary screen, cell-based, P. falciparum Indochina, OD700, 2 h (AID 1155).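 Further: lysis reports solute entry through the parasite surface anion channel PSAC; channel blockers reduce lysis of infected cells.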 Particulars: P. falciparum Indochina infected erythrocytes, osmotic lysis OD700; higher = more signal, called active from +8 up or from −8 down.
Test [15] is described as follows: osmotic lysis modulators in infected erythrocytes, primary screen, PSAC antagonist project, cell-based, P. falciparum Indochina, OD700, 3 h (AID 1156). Conditions: higher = more signal, called active from +8 up or from −8 down.
A short description of test [16]: PSAC antagonists in infected red cells, primary screen, cell-based, P. falciparum Indochina, OD700, 18 h (AID 1157). Conditions: P. falciparum Indochina infected erythrocytes, osmotic lysis OD700, 18 h; higher = more signal, called active from +8 up or from −8 down.
Test [17] can be described thus: modulators of S6 phosphorylation in cells, primary screen, cell-based, A549, cytoblot, luminescence, serum-stimulated (AID 1158).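 Further: serum-stimulated A549 lung adenocarcinoma cells; signal is phosphorylated S6 detected by cytoblot immunostaining with HRP secondary.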 Particulars: A549 phospho-S6 cytoblot, 5 h, higher = more signal.
Test [18] addresses NADPH oxidase 2 (Homo sapiens) (UniProt P04839). Put plainly: NOX2-dependent H2O2 signal modulators, primary screen, NOX inhibitor project, cell-based, HEK293-NOX2, PMA-stimulated, Amplex Red fluorescence (AID 1159). Further: test concentration not given here. Particulars: 45 min, higher = more signal, called active from +8 up or from −8 down.
Test [19] addresses NADPH oxidase 4 (Homo sapiens) (UniProt Q9NPH5). Description: NOX4-dependent H2O2 signal modulators, primary screen, NOX inhibitor project, cell-based, HEK293-NOX4, tetracycline-induced, Amplex Red fluorescence (AID 1160). Particulars: 45 min, higher = more signal, called active from +8 up or from −8 down.
The target of test [20] is NADPH oxidase 5 (Homo sapiens) (UniProt Q96PH1). Put plainly: NOX5-dependent H2O2 signal modulators, primary screen, NOX inhibitor project, cell-based, HEK293-NOX5, Amplex Red fluorescence (AID 1161). Particulars: HEK293-NOX5, ionomycin, 45 min, higher = more signal.

Active and inactive are the calls of the source. Unless noted, how the calls were made is not given here.

Chain of NADPH oxidase 2 (Homo sapiens) (P04839 whole entry, looked up): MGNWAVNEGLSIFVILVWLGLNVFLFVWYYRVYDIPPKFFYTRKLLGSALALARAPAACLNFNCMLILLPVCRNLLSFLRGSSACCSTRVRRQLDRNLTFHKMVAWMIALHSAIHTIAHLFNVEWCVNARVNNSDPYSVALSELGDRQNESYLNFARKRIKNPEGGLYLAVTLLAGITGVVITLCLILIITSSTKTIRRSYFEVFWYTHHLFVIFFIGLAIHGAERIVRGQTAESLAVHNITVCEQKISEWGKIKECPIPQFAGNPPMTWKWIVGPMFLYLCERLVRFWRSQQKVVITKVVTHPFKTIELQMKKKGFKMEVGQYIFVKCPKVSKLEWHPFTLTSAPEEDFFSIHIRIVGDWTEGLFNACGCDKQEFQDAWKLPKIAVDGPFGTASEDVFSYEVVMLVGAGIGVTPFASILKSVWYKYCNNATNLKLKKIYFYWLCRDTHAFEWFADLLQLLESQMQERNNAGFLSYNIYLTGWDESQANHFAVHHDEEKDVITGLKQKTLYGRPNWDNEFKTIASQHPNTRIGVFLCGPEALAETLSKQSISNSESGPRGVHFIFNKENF
Chain of NADPH oxidase 5 (Homo sapiens) (Q96PH1 whole entry, looked up): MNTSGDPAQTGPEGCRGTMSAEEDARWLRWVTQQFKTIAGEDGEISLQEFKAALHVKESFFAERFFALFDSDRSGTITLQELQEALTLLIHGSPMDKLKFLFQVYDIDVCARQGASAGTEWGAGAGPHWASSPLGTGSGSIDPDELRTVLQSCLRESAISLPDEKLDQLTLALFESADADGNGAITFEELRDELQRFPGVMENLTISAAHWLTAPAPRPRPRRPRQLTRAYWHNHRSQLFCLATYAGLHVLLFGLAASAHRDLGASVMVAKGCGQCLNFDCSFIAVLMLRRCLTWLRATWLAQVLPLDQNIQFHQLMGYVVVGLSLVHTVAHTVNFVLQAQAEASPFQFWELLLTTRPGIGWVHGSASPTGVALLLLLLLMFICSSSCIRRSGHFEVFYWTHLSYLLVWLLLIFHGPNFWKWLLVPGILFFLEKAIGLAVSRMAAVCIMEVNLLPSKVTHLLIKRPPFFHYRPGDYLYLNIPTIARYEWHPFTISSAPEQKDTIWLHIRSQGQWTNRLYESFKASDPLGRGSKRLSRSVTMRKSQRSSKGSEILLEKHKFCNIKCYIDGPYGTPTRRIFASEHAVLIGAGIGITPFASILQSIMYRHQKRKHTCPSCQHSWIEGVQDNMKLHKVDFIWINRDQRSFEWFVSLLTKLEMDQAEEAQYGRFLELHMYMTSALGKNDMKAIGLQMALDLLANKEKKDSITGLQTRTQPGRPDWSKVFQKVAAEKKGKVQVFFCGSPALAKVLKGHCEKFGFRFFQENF
Chain of NADPH oxidase 4 (Homo sapiens) (Q9NPH5 whole entry, looked up): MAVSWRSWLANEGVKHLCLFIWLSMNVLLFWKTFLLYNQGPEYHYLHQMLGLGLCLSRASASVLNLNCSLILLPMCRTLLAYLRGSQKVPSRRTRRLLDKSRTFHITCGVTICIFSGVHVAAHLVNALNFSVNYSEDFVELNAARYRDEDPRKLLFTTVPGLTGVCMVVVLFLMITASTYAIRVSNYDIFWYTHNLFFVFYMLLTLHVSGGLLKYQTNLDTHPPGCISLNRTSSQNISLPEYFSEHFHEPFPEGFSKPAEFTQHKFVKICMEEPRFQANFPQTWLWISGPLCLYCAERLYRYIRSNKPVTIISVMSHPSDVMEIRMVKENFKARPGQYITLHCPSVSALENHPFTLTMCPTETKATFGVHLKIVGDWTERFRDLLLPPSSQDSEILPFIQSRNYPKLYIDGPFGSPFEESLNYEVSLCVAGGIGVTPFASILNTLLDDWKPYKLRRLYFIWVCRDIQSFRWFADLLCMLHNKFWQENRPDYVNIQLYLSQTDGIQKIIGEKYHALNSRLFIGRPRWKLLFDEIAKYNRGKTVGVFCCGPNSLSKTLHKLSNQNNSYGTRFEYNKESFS
Chain of Torsin-1A (Homo sapiens) (O14656 whole entry, looked up): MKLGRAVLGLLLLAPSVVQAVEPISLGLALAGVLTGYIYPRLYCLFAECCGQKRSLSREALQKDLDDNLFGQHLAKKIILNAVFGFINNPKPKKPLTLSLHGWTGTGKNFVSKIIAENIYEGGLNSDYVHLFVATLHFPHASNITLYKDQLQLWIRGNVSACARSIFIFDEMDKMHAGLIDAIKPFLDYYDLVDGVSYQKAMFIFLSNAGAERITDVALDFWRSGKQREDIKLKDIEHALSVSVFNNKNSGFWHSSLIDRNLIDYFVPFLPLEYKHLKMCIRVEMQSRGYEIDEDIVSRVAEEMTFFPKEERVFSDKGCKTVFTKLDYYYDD
Chain of Streptavidin (Streptomyces avidinii) (P22629 whole entry, looked up): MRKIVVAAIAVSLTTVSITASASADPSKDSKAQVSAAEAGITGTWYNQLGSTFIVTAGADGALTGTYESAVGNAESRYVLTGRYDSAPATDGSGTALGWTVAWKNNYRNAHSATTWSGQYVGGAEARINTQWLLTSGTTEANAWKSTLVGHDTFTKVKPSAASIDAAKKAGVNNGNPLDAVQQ

`[N-]=[N+]=NCc1ccccc1C[C@@]1(C(=O)NCC(O)CO)N=C(c2ccc(OCCCO)cc2)O[C@@H]1c1ccccc1` (stereo not given in full): the composite z-score in test [1] was 0.423; in [6], -0.0302; in test [7], 0.0377; in the test with Torsin-1A (Homo sapiens) [8] it was 0.237; in the test with Torsin-1A (Homo sapiens) [9], 1.14; in test [10], -0.982. The molecule also displayed a composite z-score in [12] of 0.237. Moreover, the z-score was -4.03 (inactive) in [2]; 0.141 (inactive) in test [3]; 1.8 (inactive) in test [4]; 0.617 (inactive) in test [5]; 0.0346 (inactive) in test [11]; 25.3 (active) in [13]. In addition, the z-score in [14] was 16.3 (active); in test [15], -1.11 (inactive); in test [16], 2.07 (inactive); in [17] it was -0.11; in test [18], 0.0842 (inactive); in test [19], 1.28 (inactive). The z-score in [20] came to 2.5.
Turning to `O=C1O[C@@H](c2ccccc2)[C@@H](c2ccccc2)N2[C@@H](c3ccc(OCCO)cc3)[C@]3(C(=O)Nc4ccc(C#CC5=CCCCC5)cc43)[C@@H](C(=O)N3CCCCCCC3)[C@H]12`, the composite z-score in test [1] was determined as 1.18; in test [6], 2.92; in test [7], 1.93; in the test with Torsin-1A (Homo sapiens) [8], 1.58; in the test with Torsin-1A (Homo sapiens) [9] it was 2.02; in test [10], 1.37. In test [12], this molecule displayed a composite z-score of 2.14. Further, the z-score was -2.05 (inactive) in test [2]; -0.334 (inactive) in [3]; 0.568 (inactive) in test [4]; 0.509 (inactive) in [5]; 0.343 (inactive) in test [11]; 3.46 (inactive) in [13]. Besides, the z-score was 1.85 (inactive) in [14]; 0.501 (inactive) in [15]; 1.03 (inactive) in [16]; -0.262 in test [17]; 0.463 (inactive) in test [18]; 0.159 (inactive) in [19]. In test [20], this molecule showed a z-score of 0.293.
For the molecule `CC(C)CCC[C@@H](C)[C@H]1CC[C@@]2(C)C3=C(CC[C@]12C)[C@@]1(C)CC[C@H](OC(=O)c2ccc(C(F)(F)F)nc2)C(C)(C)C1CC3` (stereo not given in full), the composite z-score in [1] is 0.0419; in test [6] it was 0.536; in test [7] it was 0.0411; with Torsin-1A (Homo sapiens) [8], 0.379; in the test with Torsin-1A (Homo sapiens) [9], 0.347; in [10], 1.04. The composite z-score in [12] was -0.155. The z-score in test [2] is -0.878 (inactive); in [3], -0.14 (inactive); in test [4] it was 0.399 (inactive); in test [5], -0.121 (inactive); in test [11], 3.47 (inactive); in [13], -1.05 (inactive). Besides, the z-score is -0.693 (inactive) in [14]; 0.103 (inactive) in [15]; -2.61 (inactive) in test [16]; 2.5 in [17]; -0.971 (inactive) in [18]; 0.129 (inactive) in [19]. In addition, in test [20], the z-score was 0.933.
In the case of `CC(C)NC(=O)[C@@H]1c2ccccc2C(=O)N(C(C)C)[C@H]1c1ccc(CO)cc1`, the composite z-score is -0.152 in test [1]; -0.977 in test [6]; -0.193 in test [7]; 0.0645 with Torsin-1A (Homo sapiens) [8]; 2.08 with Torsin-1A (Homo sapiens) [9]; -0.659 in [10]. In [12], this molecule came in with a composite z-score of -0.228. Also, the z-score in test [2] was 0.245 (inactive); in test [3], 1.28 (inactive); in test [4], 0.441 (inactive); in [5], 0.0729 (inactive); in [11], 1.17 (inactive); in test [13], 3.85 (inactive). The z-score in test [14] is 1.18 (inactive); in test [15], 0.151 (inactive); in test [16] it was 0.207 (inactive); in test [17], 0.0843; in [18] it was 0.274 (inactive); in test [19], 0.614 (inactive). The z-score in test [20] came to 0.964.

(Values after PubChem BioAssay.)
